This is a sample that favours compounds with a hit; in the whole collection about 19% have one here.
Pf growth 48h = inhibits P. falciparum growth in the first generation, 48 h. 310,000 compounds, 5.9% hits. Potency, µM (highest dose often 28.7 µM), actives largely listed as inhibitors. P. falciparum luciferase growth in erythrocytes, 48 h
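Here the parasites carry a stable luciferase gene and grow inside erythrocytes in Albumax-based RPMI medium with compound for one erythrocytic cycle. Activity is scored as loss of luminescent signal.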
Shiga toxin inh = blocks Shiga toxin action in Vero cells | Vero cells, Shiga toxin protein synthesis inhibition reporter | inhibition, % at 38.7 µM | 290,000 compounds, 9.2% hits | AID 2315; in the data active means inhibition mostly above about 28%, no sharp cut-off; inactive means mostly below about 43%
Cycloheximide cs = affects cycloheximide protein synthesis inhibition readout, counter-screen; 300,000 compounds, 12% hits; cell reporter, cycloheximide protein synthesis inhibition counterscreen; max response, %; in the data active means max response mostly above about 13%, no sharp cut-off; inactive means mostly below about 14%; further: read at 38.3 µM for the half of the compounds with a filed dose
SARS PLP yeast = blocks SARS-CoV papain-like protease in a yeast assay | S. cerevisiae expressing SARS-CoV PLpro, growth rescue | Potency, µM (highest dose often 32.9 µM), most hits filed as activators | AID 485353 | 330,000 compounds, 0.19% hits; calls by dose curve; further: nearly all actives have a fitted effect of over 55% in size
Pf growth 96h = P. falciparum growth inhibition at 96 hour, primary screen for plastid delayed-death inhibitors; P. falciparum luciferase reporter growth, 96 h; Potency, µM (top dose mostly 28.7 µM), most hits filed as inhibitors; 320,000 compounds, 6.9% hits; AID 504834
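Two parasite generations (96 h, 37 C, 5% CO2) of compound exposure in infected erythrocytes (0.05% parasitemia, 2% hematocrit). Luciferase-reporter P. falciparum; decreased luminescence indicates inhibited growth, aimed at apicoplast-acting delayed death.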
AMA1-RON2 inh = disrupts binding of P. falciparum AMA1 to RON2 | AlphaScreen AMA1-biotinylated RON2 peptide binding | Potency, µM (highest dose often 58.2 µM), usual class: inhibitors | 360,000 compounds, 0.2% hits; further: nearly all actives have a fitted effect of over 45% in size
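AMA1 (3D7) with his tag at 25 nM final met compounds first, then biotinylated RON2 peptide at 25 nM; detection used donor plus acceptor beads, 10 µg/mL apiece, read by AlphaScreen after 30 min at room temperature.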
Large screens that a line does not name were inactive. Unless noted, the call rests on the fitted dose curve; in most records, active means well fitted curve in the direction sought with a large enough effect; inconclusive means small, poorly fitted or top-dose-only effect, or another doubt; inactive means no such curve, though single readings can be large; an effect the other way counts as inactive or inconclusive.

O=C(N/N=C/c1ccc(Br)o1)c1cccnc1	none
Cc1noc(C)c1/C=N/Nc1ccccn1	none
COc1ccc(C(=O)Nc2ccc(N3CCOCC3)cc2)cc1OC	none
COc1ccc(/C=N/Nc2ccccn2)cc1O	Shiga toxin inh 70, Cycloheximide cs 46
CC1(C(=O)NS(=O)(=O)c2ccccc2C(F)(F)F)CCN1C(=O)COc1ccc(Cl)cc1 (stereo not drawn)	none (no result: Pf growth 48h, Shiga toxin inh, Cycloheximide cs, SARS PLP yeast, Pf growth 96h)
COCCn1c(SCC(=O)Nc2ccc3c(c2)OCCO3)nc2c(c1=O)SC(C)C2 (stereo not drawn)	Shiga toxin inh 30, Cycloheximide cs 23, Pf growth 96h inconclusive
COc1ccc(S(=O)(=O)N(Cc2ccccc2)c2ccccc2C(=O)Nc2ccccc2C(=O)NCc2ccco2)cc1	Pf growth 48h 13.1µM
CCOc1cc(/C=C2/NC(=O)N(CC(=O)OC)C2=O)ccc1O	none
CCOC(=O)Cn1nc(NC(=O)COc2ccc(F)cc2)cc1C	Pf growth 48h inconclusive
Cc1c(-c2nc(N)nc(Nc3ccccc3F)n2)oc2ccccc12	Shiga toxin inh 187, Cycloheximide cs 57 (no result: Pf growth 96h)
O=C1CCc2cc(S(=O)(=O)Nc3ccccc3F)cc3c2N1CCC3	none (no result: Shiga toxin inh, Cycloheximide cs)
Cc1ccc(C(=O)Nc2ccc([N+](=O)[O-])cn2)o1	Shiga toxin inh 122, Cycloheximide cs 45
COCCOC(=O)c1c(C)n(C)c2ccc(OC(=O)c3c(OC)cccc3OC)cc12	Pf growth 48h 1.9µM, Pf growth 96h inconclusive
CCCCc1ccc(NC(=O)CSc2nc(=O)n(CCN(CC)CC)c3c2CCCC3)cc1	Pf growth 48h 11.7µM, Pf growth 96h 2.08µM (no result: Shiga toxin inh, Cycloheximide cs)
CCn1cc(CN2CCCC(C(=O)Nc3ccc(-c4nc5ccccc5[nH]4)cc3)C2)c(C)n1 (stereo not drawn)	Pf growth 48h 2.08µM, Cycloheximide cs 25.6
O=C(Nc1ccc(S(=O)(=O)Nc2ccc(F)cc2)cc1)c1ccc(CN2CCOCC2)cc1	Pf growth 48h inconclusive
O=C(COC(=O)C1CCC1)c1c[nH]c2ccccc12	none (no result: Shiga toxin inh, Cycloheximide cs)
COc1ccc2c(CC(=O)OCC(=O)N(C)c3c(N)n(Cc4ccccc4)c(=O)[nH]c3=O)coc2c1	none (no result: Pf growth 48h, Shiga toxin inh, Cycloheximide cs, SARS PLP yeast, Pf growth 96h)
COc1ccc(N2CCC(CNC(=S)Nc3c(C)cc(C)cc3C)C2)cc1 (stereo not drawn)	Pf growth 48h 12µM, Pf growth 96h inconclusive
CN(C(=O)COC(=O)c1ccc(-c2ccc(O)cc2)cc1)C1CCS(=O)(=O)C1 (stereo not drawn)	none
O=c1c2ccccc2nc(/C=C/c2ccc3c(c2)OCO3)n1CCCO	Cycloheximide cs 23.9
CCc1ccc2cc3c(cc2n1)C(=O)c1ccccc1-3	none (no result: Pf growth 48h, Shiga toxin inh, Cycloheximide cs, SARS PLP yeast, Pf growth 96h)
COc1ccc(C(=O)c2sc(Nc3ccccc3F)nc2N)cc1	Shiga toxin inh 86, Cycloheximide cs 41 (no result: Pf growth 48h)
CCOc1ccc(OCCn2ccnc2)cc1	none
Cc1ccc(NC2CCCN(C(=O)c3cc4ncccn4n3)C2)cc1C (stereo not drawn)	Pf growth 96h inconclusive
O=C(CS(=O)(=O)c1ccccc1)c1cc2ccccc2oc1=O	Shiga toxin inh 63, Cycloheximide cs 32
Cc1cc(N2CCOCC2)nc2ccc(NC(=O)CCC(=O)N3CCN(c4cccc(C(F)(F)F)c4)CC3)cc12	Pf growth 48h 4.7µM, Shiga toxin inh 67, Cycloheximide cs 28
CCCCN(Cc1ccccc1)c1ncnc2nc[nH]c12	Shiga toxin inh 31.5, Cycloheximide cs 36.0
CN(C)C(=O)c1ccc(NC(=O)c2cncc(Br)c2)cc1	Shiga toxin inh active (no result: Pf growth 96h)
Cc1ccc(C(=O)C[n+]2cc(-c3ccc(C)cc3)n3c2CCCCC3)cc1	Pf growth 48h 0.41µM, Pf growth 96h 0.41µM
CCCCc1ccc(NC(=O)CSc2nc(=O)n(CCN(C)C)c3c2CCC3)cc1	Pf growth 48h 11.7µM, Pf growth 96h inconclusive (no result: Shiga toxin inh, Cycloheximide cs)
O=C(/C=C/c1ccccc1)OCC(=O)c1c[nH]c2ccccc12	none (no result: Pf growth 48h, Shiga toxin inh, Cycloheximide cs, Pf growth 96h)
CN(C)c1nc(=NCc2ccco2)ss1	Pf growth 48h inconclusive, Pf growth 96h 2.6µM
CC(C)CCn1c(N)c(C(=O)NCc2cccs2)c2nc3ccccc3nc21	Pf growth 48h 0.83µM, Pf growth 96h inconclusive
Cc1cccc(C(=O)Nc2cccc(OC(=O)c3cccc(C)c3)c2)c1	Cycloheximide cs 34
COc1cccc(/C=C/C(=O)OCC(=O)Nc2ccc(Cl)c(S(=O)(=O)N(C)C)c2)c1OC	Pf growth 96h inconclusive
COc1ccc(C(=O)Nc2ccccc2C(=O)NCc2ccco2)cc1OC	Pf growth 96h inconclusive (no result: Pf growth 48h)
Cc1c(O)nc(SCC(=O)Nc2ccc3c4c(cccc24)CC3)n(-c2ccc(F)cc2)c1=O	none
OC(CNC1Cc2ccccc2C1)COc1ccc(Cl)cc1 (stereo not drawn)	Pf growth 48h inconclusive
Cc1cc(C(=O)N2CCc3ccccc32)c2cc(F)ccc2n1	Shiga toxin inh 72, Cycloheximide cs 35
C/C(=N\NC(=O)c1nnn(-c2nonc2N)c1CN1CCc2ccccc21)c1ccccc1O	Pf growth 48h inconclusive
CC(C)NS(=O)(=O)c1ccc(CCC(=O)Nc2ccc3c(c2)OCCO3)cc1	Pf growth 48h 4.65µM, Pf growth 96h inconclusive, AMA1-RON2 inh inconclusive
Cc1ccc(C)c(NC(=O)CSc2nc3c(c(=O)n2C)SC(C)C3)c1 (stereo not drawn)	Pf growth 48h inconclusive, Pf growth 96h inconclusive
COc1ccc(Cc2c(C3CCCCC3)nc3cc(C)c(Br)c(C)n23)c(C)c1	none (no result: Pf growth 48h, Shiga toxin inh, Cycloheximide cs, SARS PLP yeast, Pf growth 96h)
CCOC(=O)N=S(N)(=O)c1ccccc1 (stereo not drawn)	Pf growth 96h 10µM (no result: SARS PLP yeast)
COc1ccc(C(=O)c2cnc(/N=C/N(C)C)s2)cc1	Shiga toxin inh active, Cycloheximide cs 42
c1ccc(-c2nc(-c3ccncc3)n[nH]2)nc1	AMA1-RON2 inh inconclusive
CC(C)Oc1cccc(C(=O)NC(=S)Nc2ccc(N3CCN(C)CC3)cc2)c1	Pf growth 48h 13µM, Cycloheximide cs 26, Pf growth 96h 12µM
CN(C)/C=N/c1ncc(C(=O)c2ccc3ccccc3c2)s1	Cycloheximide cs 33
CCOC(=O)C1C(=O)C=C(c2ccc(C)cc2)CC1c1ccc([N+](=O)[O-])cc1 (stereo not drawn)	Pf growth 48h inconclusive, Pf growth 96h 9.3µM
CCc1ccc(NC(=O)CSc2nc3ccccc3nc2N2CCCC2)cc1	SARS PLP yeast inconclusive, Pf growth 96h 2.6µM
O=C(NCc1ccccc1)C(c1cc2ccccc2o1)n1c(=O)c(-c2cc3ccccc3[nH]2)nc2ccccc21 (stereo not drawn)	none (no result: Pf growth 48h, Shiga toxin inh, Cycloheximide cs, SARS PLP yeast, Pf growth 96h)
CCOC(=O)c1cc(NC(=O)c2ccccc2)c(=O)n2c1oc1ccccc12	none
O=C1CSC(c2cn(-c3ccccc3)nc2-c2ccc3c(c2)OCCO3)N1CCN1CCOCC1 (stereo not drawn)	Pf growth 48h 8.3µM
COc1ccc2nc(/N=C\N(C)C)sc2c1	none
COc1ccc(OC)c(N=c2oc3c(OC)cccc3cc2C(=O)NCc2ccco2)c1	none
O=C(CCn1c(=S)oc2ccccc21)NC1CCCCC1	none
